Rows were chosen to be rich in hits. Some 12% of all compounds tested hit in one or more screens of this group.
G9a block = blocks human histone lysine methyltransferase G9a. Q96KQ7. G9a H3K9 monomethylation, AlphaScreen, 2 h. Potency, µM (series often up to 102 µM), inactives show top-dose activity, negative = inhibition, usual class: inhibitors. 350,000 tested, 8.8% active; also: % is scaled to controls: 0 for no effect and ±100 for the full control effect; nearly all actives have a fitted effect of over 75% in size
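Compounds were preincubated with 20 nM G9a for 15 min, after which biotinylated H3K9 peptide (500 nM) and SAM (20 uM) started a 2 h room-temperature reaction. Monomethylated product was quantified by antibody-based AlphaScreen chemiluminescence.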
JMJD2A Tudor = JMJD2A Tudor domain (human) inhibition; O75164; AlphaScreen JMJD2A-Tudor / H3K4me3 peptide binding; Potency, µM (highest dose often 114 µM), inactives show top-dose activity change, negative = inhibition, usual class: inhibitors; 390,000 tested, 4.4% active; AID 504339; also: % is scaled to controls: 0 for no effect and ±100 for the full control effect; nearly all actives have a fitted effect of over 50% in size
HP1b chromo inh = HP1-beta chromodomain-methylated histone interaction inhibition. Potency, µM (series often up to 114 µM), for the others: at the top dose activity change, negative = inhibition, most hits filed as inhibitors. 390,000 tested, 0.56% active. P83916. AlphaScreen HP1-beta / biotin-H3K9me3 peptide binding. AID 540317; also: nearly all actives have a fitted effect of over 70% in size
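AlphaScreen: HP1-beta (50 nM) preformed 30 min with biotin-H3(1-18)K9me3 peptide (50 nM) in PBS pH 7.4, 0.01% Tween-20. Compound added for 30 min at RT, then streptavidin donor/nickel chelate acceptor beads (10 ug/mL) for 30 min.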
Sfp PPTase inh = inhibitors of Bacillus subtilis Sfp phosphopantetheinyl transferase. Q9F4F7. Biochemical Sfp PPTase activity, qHTS. Potency, µM, for inactives: largest response in the series, negative = inhibition, usual class: inhibitors. 310,000 tested, 3.5% active;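 also: the enzyme is Sfp with the accession as filed and its product quenches rhodamine fluorescence; 0% = enzyme reaction without inhibitor and -100% = no enzyme wells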
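Sfp 15 nM + cpd, 15 min RT; start w/ rhodamine-CoA 5 uM, BHQ-2-YbbR 12.5 uM (final); 50 mM Hepes pH 7.6, 10 mM MgCl2, 0.01% NP-40, 0.01% BSA; read 525/598 nm at 0 and 30 min.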
BAZ2B block = inhibitors of human BAZ2B bromodomain; Q9UIF8; 360,000 tested, 4.4% active; Potency, µM (top dose mostly 114 µM), for inactives: top-dose activity change, negative = inhibition, usual class: inhibitors; AlphaScreen BAZ2B-H3K14Ac peptide displacement; also: % is scaled to controls: 0 for no effect and ±100 for the full control effect; nearly all actives have a fitted effect of over 60% in size
Target sequence (Q9UIF8 whole entry, looked up): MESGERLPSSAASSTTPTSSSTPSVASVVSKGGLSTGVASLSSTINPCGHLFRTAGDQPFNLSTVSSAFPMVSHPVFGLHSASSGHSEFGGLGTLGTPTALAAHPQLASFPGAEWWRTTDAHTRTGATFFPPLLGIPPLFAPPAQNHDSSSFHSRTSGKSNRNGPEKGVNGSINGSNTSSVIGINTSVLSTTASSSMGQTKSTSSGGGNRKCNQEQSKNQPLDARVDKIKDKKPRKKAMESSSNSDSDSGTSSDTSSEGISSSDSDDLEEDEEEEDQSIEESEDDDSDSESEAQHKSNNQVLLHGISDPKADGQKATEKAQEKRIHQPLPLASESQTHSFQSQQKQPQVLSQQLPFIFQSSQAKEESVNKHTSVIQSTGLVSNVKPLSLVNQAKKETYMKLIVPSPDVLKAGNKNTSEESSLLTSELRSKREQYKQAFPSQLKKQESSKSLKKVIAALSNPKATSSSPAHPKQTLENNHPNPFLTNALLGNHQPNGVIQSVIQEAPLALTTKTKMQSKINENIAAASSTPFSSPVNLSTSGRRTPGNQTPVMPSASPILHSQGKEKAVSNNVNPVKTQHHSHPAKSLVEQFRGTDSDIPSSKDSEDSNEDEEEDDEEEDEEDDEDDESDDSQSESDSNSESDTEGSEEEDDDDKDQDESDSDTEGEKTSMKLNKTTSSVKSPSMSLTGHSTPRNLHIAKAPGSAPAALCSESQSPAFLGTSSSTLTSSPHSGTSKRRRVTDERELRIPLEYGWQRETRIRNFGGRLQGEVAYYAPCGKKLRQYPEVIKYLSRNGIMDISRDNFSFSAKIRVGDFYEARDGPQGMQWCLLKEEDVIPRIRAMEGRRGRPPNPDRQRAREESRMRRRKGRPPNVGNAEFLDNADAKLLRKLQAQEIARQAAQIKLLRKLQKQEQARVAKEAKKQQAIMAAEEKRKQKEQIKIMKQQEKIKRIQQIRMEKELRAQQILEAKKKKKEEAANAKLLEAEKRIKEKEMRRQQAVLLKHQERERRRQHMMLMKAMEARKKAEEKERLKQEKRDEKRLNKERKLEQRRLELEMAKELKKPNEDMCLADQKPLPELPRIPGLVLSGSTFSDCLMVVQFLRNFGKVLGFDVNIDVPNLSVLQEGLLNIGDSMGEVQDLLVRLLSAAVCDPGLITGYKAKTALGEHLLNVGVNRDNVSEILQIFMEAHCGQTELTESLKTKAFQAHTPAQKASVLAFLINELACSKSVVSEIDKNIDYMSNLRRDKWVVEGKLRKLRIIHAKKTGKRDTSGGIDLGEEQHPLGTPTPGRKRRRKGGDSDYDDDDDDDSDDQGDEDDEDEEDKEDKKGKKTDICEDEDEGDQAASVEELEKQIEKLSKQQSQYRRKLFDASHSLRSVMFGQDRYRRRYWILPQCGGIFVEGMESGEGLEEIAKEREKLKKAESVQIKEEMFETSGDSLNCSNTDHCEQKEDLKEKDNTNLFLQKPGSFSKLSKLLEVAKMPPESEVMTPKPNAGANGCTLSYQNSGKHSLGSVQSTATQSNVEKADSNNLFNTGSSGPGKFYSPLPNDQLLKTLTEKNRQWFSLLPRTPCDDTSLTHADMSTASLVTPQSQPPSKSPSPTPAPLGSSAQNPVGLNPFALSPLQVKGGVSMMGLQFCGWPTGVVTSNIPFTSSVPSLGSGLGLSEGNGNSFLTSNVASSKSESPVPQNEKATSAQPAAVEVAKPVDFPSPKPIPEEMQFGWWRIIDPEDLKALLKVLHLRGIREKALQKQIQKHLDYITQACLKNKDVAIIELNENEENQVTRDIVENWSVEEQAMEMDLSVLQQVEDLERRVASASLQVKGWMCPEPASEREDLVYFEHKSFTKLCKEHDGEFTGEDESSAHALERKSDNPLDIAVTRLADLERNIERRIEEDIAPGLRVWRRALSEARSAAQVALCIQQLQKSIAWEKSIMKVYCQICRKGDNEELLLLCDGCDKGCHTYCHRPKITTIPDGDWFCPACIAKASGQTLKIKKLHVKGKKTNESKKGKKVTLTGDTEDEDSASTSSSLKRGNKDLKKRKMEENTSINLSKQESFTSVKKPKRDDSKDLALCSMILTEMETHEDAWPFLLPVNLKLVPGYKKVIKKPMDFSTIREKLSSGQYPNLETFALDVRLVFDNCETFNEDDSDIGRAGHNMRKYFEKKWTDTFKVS
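Inhibition is scored as reduced AlphaScreen emission. The BAZ2B/b-H3(5-23)K14Ac complex (50 nM each) in PBS pH 7.4, 0.01% Tween-20 meets compound (up to 110 uM) for 30 min at RT before bead addition.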
* marks the source's active call; other numbers are inactive results; [ ] = remark or other dose. Calls follow the shape of the dose curve; as a rule, active = well fitted curve in the direction sought with a large enough effect; inconclusive = small, poorly fitted or top-dose-only effect, or another doubt; inactive = no such curve, though single readings can be large; an effect the other way counts as inactive or inconclusive. Potency is read from the fitted curve at half-maximal effect.

`C/C=C(\C)C(=O)OC1CC(C)(C)C[C@H]2C3=CC[C@@H]4[C@@]5(C)CCC(O[C@@H]6O[C@@H](C(=O)O)[C@@H](O)C(O[C@@H]7OC[C@H](O)[C@@H](O)[C@@H]7O[C@@H]7OC(CO)C(O)[C@@H](O)[C@@H]7O)C6O[C@@H]6OC(CO)C(O)C(O)C6O)[C@@](C)(CO)[C@@H]5CC[C@]4(C)[C@]3(C)CC(O)[C@@]12CO` (some centres undefined) gave JMJD2A Tudor 79.4µM* and HP1b chromo inh 10.8%.
Screening COC(=O)c1ccc(/C=C2/SC(=S)N(CCCC(=O)Nc3ccccn3)C2=O)cc1 returned G9a block -16.4%[59 µM], JMJD2A Tudor -14.2%, HP1b chromo inh inconclusive, Sfp PPTase inh -0.2% and BAZ2B block -29.2%.
CC(C)=NNc1nc(-c2ccccc2)cs1 was read as G9a block inconclusive, JMJD2A Tudor -33.1%, HP1b chromo inh 0.6%, Sfp PPTase inh 79.4µM* and BAZ2B block -32.2%.
Screening CCC(C)N1CCN(S(=O)(=O)c2ccc(NC(C)=O)cc2)CC1 (centres undefined) returned G9a block 20µM*, JMJD2A Tudor 22.4µM*, HP1b chromo inh inconclusive, Sfp PPTase inh -8.2% and BAZ2B block 56.2µM*.
`Cc1ccc(S(=O)(=O)N2CC=C(C(=O)NCc3ccc(F)cc3)CC2)cc1` gave G9a block 22.4µM*, Sfp PPTase inh inconclusive and BAZ2B block 4.6%.
CCN(C(=O)CSc1nnc(Cn2nnc3ccccc32)o1)c1nc(-c2ccccc2)cs1 was read as G9a block 5.9%, JMJD2A Tudor -6.9%, HP1b chromo inh 29.8%, Sfp PPTase inh 16.9% and BAZ2B block 0.1%.
For O=C(CN1CCN(S(=O)(=O)c2ccc3ccccc3c2)CC1)Nc1ccc(N2CCOCC2)cc1 the results were G9a block 39.8µM*, JMJD2A Tudor -43.5%, HP1b chromo inh -9.2%, Sfp PPTase inh 14.1% and BAZ2B block -37.7%.
For CCOc1ccc(/C(O)=C2/C(=O)C(=O)N(CCN(C)C)C2c2ccccc2)cc1Cl (centres undefined) the results were G9a block -1.0%[59 µM], JMJD2A Tudor -22.8%, HP1b chromo inh 44.0%, Sfp PPTase inh 6.9% and BAZ2B block -6.8%.
CCCOc1ccc(C2Nc3cccc4cccc(c34)N2)cc1 was read as G9a block 39.8µM*, JMJD2A Tudor 39.8µM*, HP1b chromo inh inconclusive, Sfp PPTase inh 2.7% and BAZ2B block inconclusive.
For C/C(CC(=O)Nc1ccc(N(C)C)cc1)=N\NC(=O)c1ccccc1O the results were G9a block 50.1µM*, JMJD2A Tudor 56.2µM*, HP1b chromo inh -18.2%, Sfp PPTase inh 0.9% and BAZ2B block 35.5µM*.
Screening Cc1cc(C)cc(N2CN=c3s/c(=C\c4ccco4)c(=O)n3C2)c1 returned G9a block -10.4%[59 µM], JMJD2A Tudor -22.5%, HP1b chromo inh -25.4%, Sfp PPTase inh 5.8% and BAZ2B block inconclusive.
For COCCNCCCOc1ccc(C(C)(C)c2ccccc2)cc1 the results were G9a block 10µM*, JMJD2A Tudor 0.794µM*, HP1b chromo inh inconclusive, Sfp PPTase inh 15.8µM* and BAZ2B block 35.5µM*.
`Cc1cnc(NC(=O)COc2ccccc2)s1` gave G9a block 2.5%[59 µM], JMJD2A Tudor 89.1µM*, HP1b chromo inh -9.3%, Sfp PPTase inh 9.1% and BAZ2B block -3.0%.
For COc1ccc(CNC(=O)CNC(c2ccccc2)c2ccccc2)cc1OC the results were G9a block 5.6%, JMJD2A Tudor -13.0%, HP1b chromo inh -4.1%, Sfp PPTase inh 17.9% and BAZ2B block -37.1%.
For C/C(CCN1CCCCc2nc(C)c(C)cc21)=N\O[C@@H](C)c1cn([C@H](CO)Cc2ccccc2)nn1 the results were G9a block inconclusive, Sfp PPTase inh 12.3% and BAZ2B block -1.6%.
`CCc1nc(SCC(=O)Nc2nnc(CC)s2)c2c(=O)n(C)c(=O)n(C)c2n1` gave JMJD2A Tudor -1.3%, HP1b chromo inh 40.3%, Sfp PPTase inh -11.2% and BAZ2B block -2.9%.
CCCc1ccc(-c2c(C)sc(N)c2C#N)cc1 was read as G9a block 39.8µM*, JMJD2A Tudor -29.0%, HP1b chromo inh inconclusive, Sfp PPTase inh 35.5µM* and BAZ2B block inconclusive.
COc1ccc(/C=N/NC(=O)CCc2nc3ccccc3[nH]2)cc1 was read as G9a block 8.0%[59 µM], JMJD2A Tudor -19.3%, HP1b chromo inh 4.7%, Sfp PPTase inh 3.2% and BAZ2B block 2.1%.
For O=C(Nc1c2c(nn1-c1ccccc1)CS(=O)(=O)C2)c1ccccc1C(F)(F)F the results were G9a block -4.6%, JMJD2A Tudor 5.1%, HP1b chromo inh 10.7%, Sfp PPTase inh 14.4% and BAZ2B block -3.6%.
For COc1cc2cc(C(c3nnnn3C(C)(C)C)N3CCc4ccccc43)c(=O)[nH]c2cc1OC (centres undefined) the results were G9a block inconclusive, JMJD2A Tudor inconclusive, HP1b chromo inh -4.9%, Sfp PPTase inh -2.9% and BAZ2B block inconclusive.
Cc1occc1-c1nnc(SCC(=O)c2ccc(Cl)cc2)n1C was read as G9a block -39.9%[12.7 µM], JMJD2A Tudor 70.8µM*, HP1b chromo inh -19.6%, Sfp PPTase inh -21.4% and BAZ2B block inconclusive.
Screening CCC(C)Sc1nnc(CNS(=O)(=O)c2ccc(F)cc2)n1C (centres undefined) returned G9a block 11.5%, JMJD2A Tudor -3.2%, HP1b chromo inh 56.4%, Sfp PPTase inh 11.7% and BAZ2B block -3.9%.
`COc1ccccc1N1CCN(/N=C/c2cccc(Cl)c2)CC1` gave G9a block 17.8µM*, JMJD2A Tudor 50.1µM*, HP1b chromo inh -26.6%, Sfp PPTase inh 0.3% and BAZ2B block inconclusive.
For CC1(C)Cc2c(sc3[nH]c(=S)n(Cc4ccco4)c(=O)c23)CO1 the results were G9a block 50.1µM*, JMJD2A Tudor inconclusive, HP1b chromo inh -7.7%, Sfp PPTase inh 14.1µM* and BAZ2B block -3.1%.
`COc1ccc(CN(CC(=O)NCc2ccco2)C(=O)CCC(=O)Nc2ccccn2)cc1` gave G9a block 23.9%[59 µM], JMJD2A Tudor 0.0%, HP1b chromo inh 14.8%, Sfp PPTase inh -9.8% and BAZ2B block -6.6%.
Screening Cn1c(C(=O)OC(C(=O)NC2CCCCC2)c2ccncc2)cc2sccc21 (centres undefined) returned G9a block 2.4%, JMJD2A Tudor -25.8%, HP1b chromo inh -4.3%, Sfp PPTase inh 3.4% and BAZ2B block -4.5%.
Screening CCOc1ccc(NC(=O)CN(C)C(=O)c2ccc(C3SCCS3)cc2)cc1OCC returned G9a block 5.3%[0.501 µM], JMJD2A Tudor -16.4%, HP1b chromo inh 30.4% and BAZ2B block -4.2%.
Screening CCOC(=O)c1c(C)nn(-c2ccc(NC(=O)c3c(C)noc3C)cc2)c1C returned G9a block 44.7µM*, JMJD2A Tudor -10.6%, HP1b chromo inh 14.8%, Sfp PPTase inh 6.8% and BAZ2B block 5.7%.
For CCOc1ccc(S(=O)(=O)Nc2nc3ccc(OC)cc3s2)cc1 the results were G9a block inconclusive, JMJD2A Tudor -9.3%, HP1b chromo inh 39.0%, Sfp PPTase inh 16.2% and BAZ2B block 0.1%.
Screening Cc1nc2ccc(S(=O)(=O)NCC(=O)NCCN3CCCCCC3)cc2s1 returned G9a block inconclusive, JMJD2A Tudor -22.5%, HP1b chromo inh -3.9%, Sfp PPTase inh -2.0% and BAZ2B block -36.4%.

Screening results from PubChem BioAssay.
